Common to all, as to experiment: NCI-60 one-dose screen, 48 h (100 = growth as untreated, 0 = no growth, -100 = all killed)
What all share (settings): 10 µM unless noted

The subject of assay [1] is SK-MEL-2 melanoma.
Assay [2] deals with EKVX NSCLC.
Assay [3] has as its system SN12C renal.
In assay [4] the test system is UO-31 renal.
Assay [5] relates to TK-10 renal.
The test system of assay [6] is ACHN renal.
Assay [7] deals with CAKI-1 renal.
Assay [8] deals with A498 renal.
Assay [9] deals with CCRF-CEM leukemia.
Assay [10] deals with SR leukemia.
Assay [11] relates to RPMI-8226 leukemia.
Assay [12] concerns OVCAR-8 ovarian.
Assay [13] deals with OVCAR-5 ovarian.
Assay [14] deals with OVCAR-4 ovarian.
Assay [15] has as its system SK-OV-3 ovarian.
For assay [16], the system named is IGROV1 ovarian.
Assay [17] concerns OVCAR-3 ovarian.
Assay [18] deals with HS 578T breast.
For assay [19], the system named is NCI/ADR-RES ovarian.

Consider eight compounds from PubChem BioAssay (NCI).

About 83,000 compounds went through this panel and 20% of them were active in at least one assay; those are over-represented in the sample as a whole.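 The test compound was applied at a single concentration to cells in 96-well plates for 48 hours, and percent growth was recorded.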 Values without a mark were called inactive. Activity calls are given as the source filed them. The calls were made as follows: active = growth percent below 10; inactive = the rest.

With `Fc1ccc(CNc2c3ccccc3nc3ccccc23)cc1F`, the growth in [1] is 89.4%; in assay [2] it was 35.4%; in assay [3], 29.7%; in assay [4], 15.6%; in assay [5], 51.1%; in assay [6] it was 19.3%. The growth in assay [7] was 25.3%; in assay [8] it was 9.78% (active); in [9] it was 41.5%; in [10], 17%; in assay [11] it was 26.9%; in assay [12], 32.1%. For the same compound, the growth in assay [13] is 44.6%; in assay [14], 35.4%; in assay [15] it was 55.7%; in [16], 22.8%; in assay [17] it was 68.9%; in assay [18] it was 64.8%. In addition, the growth in assay [19] is 27.6%.

For `CCCCCCCCCCCCCCCCCCOc1ccccc1CC(=O)OCCC[N+](C)(C)C`, the growth in assay [1] was 87.7%; in assay [2], 79%; in assay [3], 36%; in assay [4], 90.1%; in assay [5] it was 50.1%; in [6], 67.5%. Also, the growth in assay [7] was 43.6%; in assay [8], 98.5%; in assay [9], 25.7%; in assay [10], 56.6%; in [11], 38.1%; in [12], 43.8%. For the same compound, the growth in assay [13] was 46.9%; in assay [14], 35%; in assay [15] it was 94.2%; in assay [16] it was -15.2% (active); in [17] it was 64.3%; in [18], 67.2%. Also, the growth in [19] was 100%.

In the case of `FC(F)(F)c1cc(Nc2ccc3cc(OCCCN4CCOCC4)ccc3n2)ccc1Cl`, the growth in assay [1] was 46%; in [2] it was 62.2%; in assay [3], 49.4%; in assay [4], 27.6%; in [5], 43.3%; in [6] it was 29.5%. The growth was 86.1% in assay [7]; 36.4% in assay [8]; 3.89% (active) in assay [9]; -12.3% (active) in assay [10]; 7.22% (active) in [11]; 31.3% in [12]. The growth in assay [13] was 59.1%; in [14] it was 48.6%; in [15], 58.3%; in [16], 54.3%; in assay [17], 48.1%; in assay [18], 6.22% (active). Further, in assay [19], the growth was 44.9%.

With `O=[N+]([O-])c1ccc(Sc2cccc[n+]2[O-])c2nonc12`, the growth is 92.9% in assay [1]; 98.2% in assay [2]; 93.6% in assay [3]; 49.1% in assay [4]; 133% in [5]; 95.4% in assay [6]. Further, the growth in assay [7] is 102%; in assay [8] it was 113%; in [9], -18.8% (active); in [10], 1.31% (active); in assay [11], -12.2% (active); in [12] it was 82.5%. In addition, the growth was 120% in [13]; 40.9% in assay [14]; 108% in [15]; 6.59% (active) in assay [16]; -8.18% (active) in assay [17]; 24.8% in assay [18]. Also, the growth in [19] was 84.8%.

Turning to `COc1cc(-c2nn(-c3ccccc3)cc2-c2ccnc(NCCNS(=O)(=O)c3ccc(Cl)cc3)n2)ccc1Cl`, the growth in assay [1] is 61.2%; in assay [2] it was 37%; in assay [3], 26.8%; in [4] it was 21.2%; in [5], 43%; in assay [6], 15.4%. The growth in assay [7] is 28.9%; in assay [8], 32%; in assay [9] it was 35.8%; in [10] it was -19.4% (active); in assay [11], 35%; in assay [12], 36.1%. Further, the growth is 68.8% in assay [13]; 38.3% in [14]; 22.7% in assay [15]; 38.2% in assay [16]; 35.1% in [17]; 58.4% in assay [18]. In addition, the growth in [19] was 31.7%.

`O=[N+]([O-])c1ccc(OCCO)cc1`: the growth in assay [1] was 105%; in [2], 92.8%; in [3], 101%; in assay [4], 86.2%; in [5], 117%; in assay [6] it was 104%. The growth in [7] was 93.1%; in assay [8], 90.6%; in assay [9] it was 96.2%; in [10] it was 139%; in assay [11], 101%; in [12], 98.7%. The growth in assay [13] was 97.1%; in assay [14] it was 102%; in assay [15] it was 103%; in [16] it was 105%; in assay [17] it was 99.9%; in assay [18], 99.5%. Moreover, in [19], the growth was 97.8%.

With `Cc1cc(NCc2cc(Nc3ccnc4cc(Cl)ccc34)ccc2F)nc(N2CCCC2)n1`, the growth in [1] was 93.5%; in assay [2], 17.3%; in assay [3], 35.8%; in assay [4], -50.9% (active); in assay [5] it was -35.8% (active); in assay [6], -69.2% (active). Further, the growth is 71.5% in [7]; 59.2% in assay [8]; -22.5% (active) in assay [9]; -23.9% (active) in assay [10]; -24.2% (active) in assay [11]; 2.5% (active) in assay [12]. The growth was 6.27% (active) in [13]; -0.25% (active) in [14]; 51.1% in assay [15]; -2.2% (active) in assay [16]; -73.6% (active) in [17]; 56.8% in assay [18]. In assay [19], the growth was 12.7%.

Regarding `N#Cc1c(N)nc(NCCO)nc1-c1ccc(F)cc1`, the growth in assay [1] was 108%; in assay [2], 89.9%; in [3], 103%; in assay [4] it was 92.8%; in assay [5], 106%; in assay [6], 100%. Further, the growth is 95.9% in [7]; 89.1% in assay [8]; 112% in assay [9]; 99.3% in assay [10]; 94.1% in [11]; 99.7% in assay [12]. Moreover, the growth is 105% in assay [13]; 95.6% in [14]; 84.9% in [15]; 102% in assay [16]; 110% in [17]; 92.5% in assay [18]. Also, the growth in assay [19] was 105%.
